Laboratory results from PubChem BioAssay (NCATS).
Inconclusive results are not listed. Calls of active or inactive are those of the source. The call rests on the fitted dose curve; in most records, active means well fitted curve in the direction sought with a large enough effect; inconclusive means small, poorly fitted or top-dose-only effect, or another doubt; inactive means no such curve, though single readings can be large; an effect the other way counts as inactive or inconclusive.

Experiments:
[1] = Quantitative High-Throughput drug screen in 47 multiple myeloma cell lines against the NCATS MIPE library collection: NCIH929_DSMZ cell viability assay (AID 1918978); further: nearly all actives have a fitted effect of over 35% in size
Procedure, shortened: (§1)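 500 cells/well per myeloma line exposed to pinned MIPE 4.0 compounds for 48 h at 37 °C, 5% CO2. Viability read as ATP by CellTiter-Glo luminescence, normalised to DMSO-only (100%) and media-only (0%) wells.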

[2] = Quantitative High-Throughput drug screen in 47 multiple myeloma cell lines against the NCATS MIPE library collection: OCIMY1_PLB cell viability assay (AID 1918979); further: nearly all actives have a fitted effect of over 35% in size
Procedure, shortened: as §1

[3] = Quantitative High-Throughput drug screen in 47 multiple myeloma cell lines against the NCATS MIPE library collection: MM1S_ATCC cell viability assay (AID 1918980); further: nearly all actives have a fitted effect of over 45% in size
Procedure, shortened: as §1

[4] = Quantitative High-Throughput drug screen in 47 multiple myeloma cell lines against the NCATS MIPE library collection: MM1R_ATCC cell viability assay (AID 1918981); further: nearly all actives have a fitted effect of over 35% in size
Procedure, shortened: as §1

[5] = Quantitative High-Throughput drug screen in 47 multiple myeloma cell lines against the NCATS MIPE library collection: LP1_DSMZ cell viability assay (AID 1918982); further: nearly all actives have a fitted effect of over 35% in size
Procedure, shortened: as §1

[6] = Quantitative High-Throughput drug screen in 47 multiple myeloma cell lines against the NCATS MIPE library collection: KMS28PE_JCRB cell viability assay (AID 1918983); further: nearly all actives have a fitted effect of over 35% in size
Procedure, shortened: as §1

[7] = Quantitative High-Throughput drug screen in 47 multiple myeloma cell lines against the NCATS MIPE library collection: L363_DSMZ cell viability assay (AID 1918984); further: nearly all actives have a fitted effect of over 40% in size
Procedure, shortened: as §1

[8] = Quantitative High-Throughput drug screen in 47 multiple myeloma cell lines against the NCATS MIPE library collection: KMS34_JCRB cell viability assay (AID 1918985); further: nearly all actives have a fitted effect of over 40% in size
Procedure, shortened: as §1

[9] = Quantitative High-Throughput drug screen in 47 multiple myeloma cell lines against the NCATS MIPE library collection: OCIMY5_PLB cell viability assay (AID 1918988); further: nearly all actives have a fitted effect of over 65% in size
Procedure, shortened: as §1

[10] = Quantitative High-Throughput drug screen in 47 multiple myeloma cell lines against the NCATS MIPE library collection: OPM1_PLB cell viability assay (AID 1918989); further: nearly all actives have a fitted effect of over 40% in size
Procedure, shortened: as §1

[11] = Quantitative High-Throughput drug screen in 47 multiple myeloma cell lines against the NCATS MIPE library collection: U266_ATCC cell viability assay (AID 1919864); further: nearly all actives have a fitted effect of over 35% in size
Procedure, shortened: as §1

[12] = Quantitative High-Throughput drug screen in 47 multiple myeloma cell lines against the NCATS MIPE library collection: XG6_PLB cell viability assay (AID 1919865); further: nearly all actives have a fitted effect of over 40% in size
Procedure, shortened: as §1

[13] = Quantitative High-Throughput drug screen in 47 multiple myeloma cell lines against the NCATS MIPE library collection: VP6_DJ cell viability assay (AID 1919867); further: nearly all actives have a fitted effect of over 40% in size
Procedure, shortened: as §1

[14] = Quantitative High-Throughput drug screen in 47 multiple myeloma cell lines against the NCATS MIPE library collection: UTMC2_PLB cell viability assay (AID 1919868); conditions: CellTiter-Glo ATP luminescence, 48 h; viability (% of DMSO control): at 45.8 µM (top of the series); further: nearly all actives have a fitted effect of over 55% in size
Procedure, shortened: as §1

[15] = Quantitative High-Throughput drug screen in 47 multiple myeloma cell lines against the NCATS MIPE library collection: PE2_PLB cell viability assay (AID 1919869); further: nearly all actives have a fitted effect of over 35% in size
Procedure, shortened: as §1

[16] = Quantitative High-Throughput drug screen in 47 multiple myeloma cell lines against the NCATS MIPE library collection: PCM6_Riken cell viability assay (AID 1919870); further: nearly all actives have a fitted effect of over 30% in size
Procedure, shortened: as §1

[17] = Quantitative High-Throughput drug screen in 47 multiple myeloma cell lines against the NCATS MIPE library collection: MOLP8_DSMZ cell viability assay (AID 1918977); further: nearly all actives have a fitted effect of over 45% in size
Procedure, shortened: as §1

[18] = Quantitative High-Throughput drug screen in 47 multiple myeloma cell lines against the NCATS MIPE library collection: OCIMY7_PLB cell viability assay (AID 1918987); conditions: OCI-MY7 myeloma viability, CellTiter-Glo ATP, 48 h; viability (% of DMSO): at 45.8 µM (top of the series); further: nearly all actives have a fitted effect of over 65% in size
Procedure, shortened: as §1

[19] = Quantitative High-Throughput drug screen in 47 multiple myeloma cell lines against the NCATS MIPE library collection: XG1_PLB cell viability assay (AID 1919866); further: nearly all actives have a fitted effect of over 35% in size
Procedure, shortened: as §1

[20] = Quantitative High-Throughput drug screen in 47 multiple myeloma cell lines against the NCATS MIPE library collection: SKMM1_PLB cell viability assay (AID 1919863); conditions: SKMM1 myeloma viability, CellTiter-Glo ATP, 48 h; viability: stronger effect = lower value; further: nearly all actives have a fitted effect of over 35% in size
Procedure, shortened: as §1
Potency means the concentration at half of the fitted maximal effect.

Clc1ccc(C(c2ccc(Cl)cc2)n2cc[n+](CC(OCc3ccc(Cl)cc3Cl)c3ccc(Cl)cc3Cl)c2)cc1 (stereo not given)
active: Potency [1] 9.35 µM | Potency [2] 18.7 µM | Potency [3] 16.6 µM | Potency [4] 18.7 µM | Potency [5] 18.7 µM | Potency [6] 20.9 µM | Potency [7] 6.62 µM | Potency [8] 16.6 µM | Potency [9] 14.8 µM | Potency [10] 11.8 µM | Potency [11] 16.6 µM | Potency [12] 6.62 µM | Potency [13] 8.33 µM | Potency [14] 4.69 µM | Potency [15] 13.2 µM | Potency [16] 6.62 µM

O=C1NC(=O)C(=Cc2ccc(-c3ccc(F)cc3)o2)S1
active: Potency [4] 2.09 µM | Potency [18] 20.9 µM | Potency [12] 18.7 µM | Potency [15] 8.33 µM | Potency [16] 7.43 µM
inactive: Potency [17] | Potency [11] | Potency [14]

C[C@]12CC[C@@H]3c4ccc(O)cc4C[C@@H](CCCCCCCCCS(=O)CCCC(F)(F)C(F)(F)F)[C@H]3[C@H]1CC[C@H]2O (stereo not given in full)
active: Potency [3] 2.96 µM | Potency [5] 11.8 µM | Potency [18] 5.9 µM | Potency [9] 10.5 µM | Potency [12] 6.62 µM
inactive: Potency [17] | Potency [2] | Potency [7] | Potency [11] | Potency [19] | Potency [13] | Potency [14] | Potency [15]

O=C(O)C(O)Cc1ccc(O)c(O)c1 (stereo not given)
active: Potency [17] 20.9 µM | Potency [3] 16.6 µM | Potency [8] 18.7 µM | Potency [9] 23.5 µM | Potency [11] 26.4 µM | Potency [15] 16.6 µM
inactive: Potency [7] | Potency [12]

O=C1C[C@@H](c2ccc(O)cc2)Oc2cc(O)cc(O)c21
inactive: Potency [1] | Potency [2] | Potency [4] | Potency [5] | Potency [12] | Potency [15] | Potency [16]
active: Potency [3] 10.5 µM

CC=CC(=O)N(CC)c1ccccc1C
active: Potency [3] 6.62 µM | Potency [12] 23.5 µM | Potency [13] 29.6 µM
inactive: Potency [1] | Potency [2] | Potency [4] | Potency [5] | Potency [6] | Potency [9] | Potency [10] | viability [20] 126% | Potency [11] | Potency [14] | Potency [15]

Clc1ccc(-c2nc3sccn3c2C=NOCc2ccc(Cl)c(Cl)c2)cc1
inactive: Potency [17] | Potency [2] | Potency [3] | Potency [5] | Potency [8] | viability [20] 102% | Potency [14] | Potency [15]

Cc1ccc(Nc2cc(-c3cccc(N4C(=O)c5ccccc5C4=O)c3)ncn2)cc1NS(C)(=O)=O
active: Potency [1] 3.32 µM | Potency [3] 20.9 µM | Potency [4] 23.5 µM | Potency [5] 26.4 µM | Potency [7] 18.7 µM | Potency [9] 20.9 µM | Potency [11] 23.5 µM | Potency [12] 8.33 µM | Potency [19] 18.7 µM | Potency [13] 14.8 µM | Potency [14] 20.9 µM | Potency [15] 16.6 µM | Potency [16] 14.8 µM
inactive: Potency [2]

C=C1C(=O)OC(CCCCCCCC)C1C(=O)O (stereo not given)
inactive: Potency [17] | Potency [5] | Potency [6] | Potency [7] | Potency [8]
active: Potency [18] 11.8 µM | Potency [10] 20.9 µM | Potency [12] 20.9 µM | Potency [19] 14.8 µM | Potency [16] 23.5 µM

CCOC(=O)C1=C(N)Oc2ccc(Br)cc2C1C(C#N)C(=O)OCC (stereo not given)
active: Potency [17] 18.7 µM | Potency [3] 16.6 µM | Potency [4] 23.5 µM | Potency [6] 26.4 µM | Potency [18] 7.43 µM | Potency [9] 9.35 µM | Potency [20] 20.9 µM | Potency [12] 18.7 µM | Potency [19] 16.6 µM | Potency [14] 18.7 µM | Potency [15] 20.9 µM | Potency [16] 16.6 µM

O=C1NC(=O)C(=Cc2ccc3c(c2)OC(F)(F)O3)S1
inactive: Potency [17] | Potency [2] | Potency [11]
active: Potency [3] 20.9 µM | Potency [5] 18.7 µM | Potency [10] 7.43 µM | Potency [12] 1.66 µM | Potency [14] 23.5 µM | Potency [15] 20.9 µM | Potency [16] 4.18 µM

COc1cc2c(cc1OC)CN(CCc1ccc(NC(=O)c3cc(OC)c(OC)cc3NC(=O)c3cnc4ccccc4c3)cc1)CC2
inactive: Potency [17] | Potency [2] | Potency [5] | Potency [7] | Potency [8] | viability [20] 118%
active: Potency [18] 6.62 µM | Potency [11] 5.26 µM | Potency [12] 18.7 µM | Potency [19] 20.9 µM | Potency [15] 26.4 µM | Potency [16] 18.7 µM

CCOC(CN1C(=O)[C@](CC(=O)Nc2ccc(C)cc2)(NC(=O)Nc2ccc(C)cc2)c2ccccc21)OCC
inactive: Potency [17] | Potency [5] | viability [20] 93.3%
active: Potency [9] 26.4 µM | Potency [13] 26.4 µM | Potency [15] 23.5 µM

O=c1cc(-c2cccc3c2Sc2ccccc2S3)oc(N2CCOCC2)c1
inactive: Potency [2]
active: Potency [1] 18.7 µM | Potency [3] 18.7 µM | Potency [4] 23.5 µM | Potency [9] 20.9 µM | Potency [20] 18.7 µM | Potency [12] 18.7 µM | Potency [19] 18.7 µM | Potency [15] 18.7 µM | Potency [16] 14.8 µM

Cc1cc(OCCCc2c(C(=O)O)n(Cc3cccnc3)c3c(-c4c(COc5ccc(N6CCN([S+](C)(=O)[O-])CC6)cc5)nn(C)c4C)cccc23)cc(C)c1Cl
inactive: Potency [7]
active: Potency [17] 20.9 µM | Potency [2] 13.2 µM | Potency [3] 18.7 µM | Potency [5] 14.8 µM | Potency [9] 23.5 µM | Potency [20] 23.5 µM | Potency [11] 3.32 µM | Potency [12] 20.9 µM | Potency [15] 18.7 µM | Potency [16] 20.9 µM
